G9a block: qHTS Assay for Inhibitors of Histone Lysine Methyltransferase G9a. 8.8% of 350,000 active. Potency, µM (highest dose often 102 µM), without a hit: at the highest dose activity, negative = inhibition, usual class: inhibitors. G9a H3K9 monomethylation, AlphaScreen, 2 h. Histone-lysine N-methyltransferase EHMT2 (Homo sapiens), Q96KQ7. AID 504332, 2011; also: % is scaled to controls: 0 for no effect and ±100 for the full control effect; nearly all actives have a fitted effect of over 75% in size
Target sequence (Q96KQ7 913-1193 limits assumed): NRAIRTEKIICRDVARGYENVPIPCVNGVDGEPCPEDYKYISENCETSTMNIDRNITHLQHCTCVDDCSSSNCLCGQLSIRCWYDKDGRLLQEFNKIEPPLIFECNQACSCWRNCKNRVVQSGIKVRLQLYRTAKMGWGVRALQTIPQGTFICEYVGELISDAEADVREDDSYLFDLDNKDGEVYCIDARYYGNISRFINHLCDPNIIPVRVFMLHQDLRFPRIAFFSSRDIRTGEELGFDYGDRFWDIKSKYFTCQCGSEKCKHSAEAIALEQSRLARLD
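AlphaScreen read-out: biotin-H3K9 peptide (500 nM) methylation by 20 nM enzyme with 20 uM SAM, 2 h at room temperature after 15 min compound preincubation; anti-monomethyl H3K9 antibody plus donor/acceptor beads, 10 min dark.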
BAZ2B block: qHTS Assay for Inhibitors of BAZ2B. Bromodomain adjacent to zinc finger domain protein 2B (Homo sapiens), Q9UIF8. AlphaScreen BAZ2B-H3K14Ac peptide displacement. Potency, µM (doses to about 114 µM), for the others: top-dose activity change, negative = inhibition, actives largely listed as inhibitors. 4.4% of 360,000 active. AID 504333, 2011; also: % is scaled to controls: 0 for no effect and ±100 for the full control effect; nearly all actives have a fitted effect of over 60% in size
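AlphaScreen luminescence quantifies BAZ2B engagement of H3K14Ac peptide; the protein and biotinylated peptide are both at 50 nM final, buffer PBS pH 7.4 with 0.01% Tween-20, all steps at room temperature.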
JMJD2A Tudor inh: qHTS Assay for Inhibitors of JMJD2A-Tudor Domain; AlphaScreen JMJD2A-Tudor / H3K4me3 peptide binding; Lysine-specific demethylase 4A (Homo sapiens), O75164; 4.4% of 390,000 active; Potency, µM (series often up to 114 µM), for inactives: at the top dose activity change, negative = inhibition, hits mostly inhibitors; AID 504339, 2011; also: % is scaled to controls: 0 for no effect and ±100 for the full control effect; nearly all actives have a fitted effect of over 50% in size
Sfp inh: qHTS Assay for Inhibitors of Bacillus subtilis Sfp phosphopantetheinyl transferase (PPTase) | 4'-phosphopantetheinyl transferase ffp (Bacillus subtilis), Q9F4F7 | Biochemical Sfp PPTase activity, qHTS | Potency, µM, without a hit: largest response in the series, negative = inhibition, hits mostly inhibitors | 3.5% of 310,000 active | AID 1490, 2009;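 also: the enzyme is Sfp with the accession as filed and its product quenches rhodamine fluorescence; 0% = enzyme reaction without inhibitor and -100% = no enzyme wells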
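Step 1, compound plus 15 nM Sfp-PPTase, 15 min, room temperature. Step 2, add rhodamine-CoA (5 uM) and BHQ-2-YbbR (12.5 uM). Step 3, read 525/598 nm fluorescence at 0 and 30 min.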
HP1b binding inh: HTS for Inhibitors of HP1-beta Chromodomain Interactions with Methylated Histone Tails. Potency, µM (titrated, usually from 114 µM), inactives show top-dose activity change, negative = inhibition, usual class: inhibitors. Chromobox protein homolog 1 (Homo sapiens), P83916. 0.56% of 390,000 active. AlphaScreen HP1-beta / biotin-H3K9me3 peptide binding; also: nearly all actives have a fitted effect of over 70% in size
Target sequence (P83916 whole entry, looked up): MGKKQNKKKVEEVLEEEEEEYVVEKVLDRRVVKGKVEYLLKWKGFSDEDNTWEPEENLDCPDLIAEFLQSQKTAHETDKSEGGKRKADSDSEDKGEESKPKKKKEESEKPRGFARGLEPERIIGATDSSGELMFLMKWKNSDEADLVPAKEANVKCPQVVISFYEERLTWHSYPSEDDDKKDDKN
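AlphaScreen: HP1-beta (50 nM) preformed 30 min with biotin-H3(1-18)K9me3 peptide (50 nM) in PBS pH 7.4, 0.01% Tween-20. Compound added for 30 min at RT, then streptavidin donor/nickel chelate acceptor beads (10 ug/mL) for 30 min.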
* = called active by the depositor; [ ] = another dose, or the depositor's remark. An excerpt weighted towards active compounds, which were near 12% of everything screened. Calls follow the shape of the dose curve; as a rule, active = well fitted curve in the direction sought with a large enough effect; inconclusive = small, poorly fitted or top-dose-only effect, or another doubt; inactive = no such curve, though single readings can be large; an effect the other way counts as inactive or inconclusive. Potency is read from the fitted curve at half-maximal effect.

For CN1CCN(S(=O)(=O)c2cccc(C#N)c2)C(c2ccccc2)C1 (centres undefined) the results were G9a block 56.2µM*, BAZ2B block -2.0%, JMJD2A Tudor inh -3.4% and HP1b binding inh 25.5%.
CNc1ccc(Br)cc1C(O)c1ccccc1 (centres undefined) was read as G9a block 42.9%[12.7 µM], BAZ2B block 19.7%, JMJD2A Tudor inh -11.2%, Sfp inh 89.1µM* and HP1b binding inh 13.3%.
Screening CCCn1c(C(CO)Nc2nc(-c3cccc(Br)c3)cs2)nc2ccccc21 (centres undefined) returned G9a block 44.7µM*, BAZ2B block inconclusive, JMJD2A Tudor inh inconclusive, Sfp inh -9.1% and HP1b binding inh -5.6%.
For CC(NC(=O)c1ccc(S(=O)(=O)N(C)C)cc1)c1ccccc1 (centres undefined) the results were G9a block 4.0%[12.7 µM], BAZ2B block -4.8%, JMJD2A Tudor inh 79.4µM*, Sfp inh 16.0% and HP1b binding inh -15.4%.
Cc1ccc2nc(SCC(=O)c3cc(C)n(C)c3C)[nH]c2c1 was read as G9a block -19.0%, BAZ2B block -37.4%, JMJD2A Tudor inh -19.8%, Sfp inh -15.0% and HP1b binding inh -15.0%.
Screening Nc1nc(N)c(N=Nc2ccc(S(N)(=O)=O)cc2)c(=O)[nH]1 returned G9a block 35.0%[0.501 µM], BAZ2B block inconclusive, JMJD2A Tudor inh -9.9%, Sfp inh -9.9% and HP1b binding inh 44.1%.
For O=C1c2cccc(NCCCNCCO)c2C(=O)c2cccc(NCCCNCCO)c21 the results were JMJD2A Tudor inh 50.1µM* and HP1b binding inh inconclusive.
Screening COCCOC(=O)C1=C(C)NC(C)=C(C(=O)OCCOC)C1/C=C/c1ccccc1OC returned G9a block 45.6%, BAZ2B block 6.6%, JMJD2A Tudor inh -10.3%, Sfp inh 4.3% and HP1b binding inh 20.6%.
For CCCCc1nc2sc3c(=O)[nH]c(=S)[nH]c3c2c2c1CCC2 the results were JMJD2A Tudor inh 20µM* and HP1b binding inh 38.8%.
Screening CSCC[C@H](NC(=O)[C@H](CC(C)C)NC(=O)CNC(=O)[C@H](Cc1ccccc1)NC(=O)[C@H](Cc1ccccc1)NC(=O)[C@H](CCC(N)=O)NC(=O)[C@H](CCC(N)=O)NC(=O)[C@@H]1CCCN1C(=O)[C@H](CCCCN)NC(=O)[C@@H]1CCCN1C(=O)[C@H](CCCN=C(N)N)NC(=O)CCCCC1SCC2NC(=O)NC21)C(N)=O (some centres undefined) returned Sfp inh 1.6%.
For CC(C)(C)CN1CCNC(=O)C1CC(=O)N1CCC(C(=O)N2CCOCC2)CC1 (centres undefined) the results were G9a block -9.9%, BAZ2B block -16.2%, JMJD2A Tudor inh -1.5%[11.4 µM], Sfp inh 22.6% and HP1b binding inh 28.8%.
`O=C(Cc1cccs1)Nc1ccc(S(=O)(=O)N2CCCCC2)cc1` gave G9a block 8.91µM*, BAZ2B block 54.6%, JMJD2A Tudor inh inconclusive, Sfp inh -2.1% and HP1b binding inh -5.7%.
Cc1ccc(S(=O)(=O)N2CCC(C(=O)OCc3ccc([N+](=O)[O-])cc3)CC2)cc1 was read as G9a block 26.6%[59 µM], BAZ2B block 2.9%, JMJD2A Tudor inh -22.6%, Sfp inh -4.0% and HP1b binding inh 3.2%.
`O=C(CCl)NCCCCCCCCCNC(=O)CCl` gave G9a block inconclusive, BAZ2B block 7.8%, JMJD2A Tudor inh 4.8%, Sfp inh -7.0% and HP1b binding inh 39.6%.
O=C(CN1C(=O)C(=O)N(Cc2ccco2)C1=O)c1c[nH]c2ccccc12 was read as G9a block 50.1µM*, BAZ2B block -11.9%, JMJD2A Tudor inh -20.9%, Sfp inh inconclusive and HP1b binding inh 17.5%.
O=C(CSc1nc2ccc([N+](=O)[O-])cc2[nH]1)c1ccc2ccccc2c1 was read as G9a block 57.0%[59 µM], BAZ2B block -34.6%, JMJD2A Tudor inh inconclusive, Sfp inh 11.7% and HP1b binding inh -10.3%.
`O=S(=O)(c1cccc(-c2n[nH]c(=S)n2-c2ccccc2Cl)c1)N1CCOCC1` gave JMJD2A Tudor inh 22.4µM* and HP1b binding inh 23.3%.
For CC/C(=C\C(=O)c1ccncc1)Nc1ccc(Br)cc1 the results were G9a block inconclusive, BAZ2B block 50.1µM*, JMJD2A Tudor inh inconclusive, Sfp inh -14.0% and HP1b binding inh inconclusive.
For O=C(COc1ccccc1Cl)Nc1cc(NC(=O)COc2ccccc2Cl)cc(C(=O)O)c1 the results were G9a block 0.5%, BAZ2B block 50.1µM*, JMJD2A Tudor inh -17.5%, Sfp inh -4.4% and HP1b binding inh 28.2%.
For CC1=C2C(CCS2(=O)=O)CC2(C1)C(=O)OC(C)(C)OC2=O (centres undefined) the results were G9a block 50.1µM*, BAZ2B block -37.7%, JMJD2A Tudor inh -35.0%, Sfp inh 20.0% and HP1b binding inh 22.4%.
For O=C(O)CCNc1cc(N2CCN(C(=O)c3ccco3)CC2)c2noc3c2c1C(=O)c1ccccc1-3 the results were G9a block 10µM*, BAZ2B block 12.6µM*, JMJD2A Tudor inh 17.8µM*, Sfp inh -23.4% and HP1b binding inh inconclusive.
For CC(=O)c1c(C)nc(-c2ccc(Cl)cc2)nc1N the results were G9a block -45.6%, BAZ2B block 79.4µM*, JMJD2A Tudor inh -17.4%, Sfp inh -16.4% and HP1b binding inh 24.0%.
CC(C)C[C@H]1COCCS(=O)(=O)N1Cc1cccc(C(F)(F)F)c1 was read as JMJD2A Tudor inh -2.9% and HP1b binding inh 54.1%.
Screening Cc1ccc(NC(=O)CN2C(=O)CSc3ccc(S(=O)(=O)N4CCCCC4)cc32)cc1 returned G9a block -4.4%[59 µM], BAZ2B block -13.2%, JMJD2A Tudor inh -28.8%, Sfp inh 16.5% and HP1b binding inh 25.0%.
`COC(=O)C1(Cc2ccccc2)C2c3cc(C(=O)N4CCCC4)n(Cc4ccc(OC(F)(F)F)cc4)c3CC2CN1C(=O)c1ccccc1` (centres undefined) gave Sfp inh -3.8%.
Screening Cc1cc2cc(C(c3nnnn3Cc3ccco3)N3CCCCC3)c(=O)[nH]c2cc1C (centres undefined) returned G9a block 50.1µM*, BAZ2B block -5.9%, JMJD2A Tudor inh -11.6%, Sfp inh 39.8µM* and HP1b binding inh 24.1%.
`NC(=S)N/N=C/c1c[nH]c2ccc(OCc3ccccc3)cc12` gave G9a block 39.8µM*, BAZ2B block 35.5µM*, JMJD2A Tudor inh inconclusive, Sfp inh 31.6µM* and HP1b binding inh -18.9%.
Screening CCCCc1oc2ccccc2c1C(=O)c1cc(I)c(N(CC)CCOCC)c(I)c1 returned JMJD2A Tudor inh 56.2µM* and HP1b binding inh -6.1%.
S=c1[nH]nc(-c2ccco2)n1/N=C/C=C/c1ccco1 was read as G9a block 1.41µM*, BAZ2B block inconclusive, JMJD2A Tudor inh 3.55µM*, Sfp inh -41.6% and HP1b binding inh inconclusive.
COCCCNc1nc(N)c([N+](=O)[O-])c(Nc2cc(OC)ccc2OC)n1 was read as G9a block -6.1%, BAZ2B block -1.9%, JMJD2A Tudor inh -1.8%, Sfp inh 10.0% and HP1b binding inh 10.0%.
